Assay outcomes as filed in PubChem BioAssay.
ROMK primary = modulates human ROMK potassium channel activity; Tet-inducible ROMK, thallium flux fluorescence; actives lie on both sides; AID 1918; hit rate 2% among 130,000; B-score at 10 µM;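 active = signal ratio slope over the read window, or its plate-corrected B-score, at least 3 SD from the plate mean, either direction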;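 note: B-score of the F/F0 ratio slope over 7 to 12 s after thallium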
Target sequence (P48048 whole entry, looked up): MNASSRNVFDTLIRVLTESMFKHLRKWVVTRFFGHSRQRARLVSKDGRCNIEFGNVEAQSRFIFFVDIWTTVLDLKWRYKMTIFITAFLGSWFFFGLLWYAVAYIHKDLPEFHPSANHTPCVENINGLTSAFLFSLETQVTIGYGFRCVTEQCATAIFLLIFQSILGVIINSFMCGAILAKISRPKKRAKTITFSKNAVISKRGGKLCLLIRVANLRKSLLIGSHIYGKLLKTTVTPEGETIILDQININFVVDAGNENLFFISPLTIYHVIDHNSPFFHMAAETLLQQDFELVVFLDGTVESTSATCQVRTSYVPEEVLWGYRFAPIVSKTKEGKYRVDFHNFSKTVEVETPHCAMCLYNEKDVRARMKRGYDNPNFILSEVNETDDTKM
Measles CPE = protection of cells from measles virus | Measles virus-infected cells, CPE protection, absorbance | protection (pct of control), % at 4 µM | hit rate 1.5% among 140,000; in the data active = protection mostly above about 24%, no sharp cut-off; inactive = mostly below about 26%
INS promoter inh = TRM-6 insulin promoter activity inhibition; TRM-6 cells (human fetal islet line), insulin promoter-eGFP reporter, imaging; reporter expression induced with tamoxifen; inhibition, % at 2 µM; hit rate 0.9% among 130,000;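 active = inhibition above the mean plus 3 SD, with well images judged a real hit on visual review, cut at about 60% in these data, passing the limit was not always enough; inconclusive = inhibition over the cutoff but images rejected on review; inactive = inhibition not above the cutoff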
sdo1 growth = sdo1-depleted yeast growth rescue; S. cerevisiae sdo1-depleted JHY4D growth rescue, OD600 30 h; stronger effect = higher value; pdr5 snq2 efflux-pump mutant strain; z-score at 10 µM; AID 817; hit rate 0.21% among 140,000;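 active = z-score above 3 at both the 24 hr and the 30 hr optical density reads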;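 note: z-score against mean and SD of all compound wells on the same plate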
ROMK retest = retested hit modulating human ROMK potassium channel. shares compounds with ROMK primary. ROMK thallium flux, fluorescence ratio; stronger effect = lower value. normalized thallium flux (F/F0 slope) at 10 µM. hit rate 54% among 3,000;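 active = Flux at 10 µM at least 3 SD below or above vehicle control mean in one or both replicates; inconclusive = no clear call, values can overlap the other calls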
Active calls of the source: *; ? = inconclusive; · = not tested or not shown. Most compounds without a hit are left out; they make up all but 3% or so of the library.

SMILES | ROMK primary | Measles CPE | INS promoter inh | sdo1 growth | ROMK retest
Cc1sc(NC(=O)C(C)C)c(C(=O)Nc2ccccc2)c1C | 0.2 | 12 | 4 | -0.02 | ·
O=c1c2ccccc2nnn1CSc1nnc(C2COc3ccccc3O2)n1-c1ccccc1 (configuration not stated) | -2.9* | 19 | -58 | -1.4 | 0.042*
CCOC(=O)C1(Cc2ccccc2C(F)(F)F)CCN(C2CCN(C(C)C)CC2)CC1 | -1.3 | · | -112 | · | ·
O=C(NCCN1C(=O)CSC1=O)C1CC(=O)N(c2ccccc2)C1 (configuration not stated) | 0.91* | 3 | 0 | 0.33 | 0.081
COc1cccc(C(=O)C2CCCN(Cc3cccn3-c3cccnc3)C2)c1 (configuration not stated) | -2.9* | · | · | · | 0.072
Nc1ncnc2c1ncn2CCNCCc1ccccc1 | · | 7 | -3 | -0.64 | 0.082
COCC1CCCN(Cc2nc(Cc3ccccc3)no2)C1 (configuration not stated) | 0.57* | · | · | · | 0.078
O=C(COC(=O)CCSc1ccccc1)NCc1ccc(F)cc1 | · | · | 0 | · | ·
O=C(C1CCCO1)N1N=C(c2ccc(Br)cc2)CC1c1ccco1 (configuration not stated) | -3.4* | 22 | 11 | -0.58 | 0.058*
CC(C)(C)C(=O)Nc1nc2c(c(=O)[nH]1)CCCC2 | -0.41 | · | 9 | · | ·
CCOC(=O)c1c(C)n(C)c2ccc(OC)c(NC(=O)CCN3CCC(Cc4ccccc4)CC3)c12 | · | · | · | · | 0.063*
O=C1CCC2(C(=O)O)Sc3ccccc3N12 (configuration not stated) | 0.77 | 5 | 38 | 0.95 | ·
O=C(c1ccc(-c2ccc(Cl)cc2Cl)o1)N1CCOCC1 | -1.6 | · | · | · | ·
COc1cc(/C=C(\C#N)C(N)=O)ccc1OS(=O)(=O)c1ccc(C)cc1 | · | 5 | 39 | -0.49 | 0.041*
CCNC(=O)COC(=O)c1ccc(NS(=O)(=O)c2ccc3c(c2)OCCO3)cc1 | -0.24 | · | 43 | · | ·
Cc1cccn2c(=O)c(/C=C3\SC(=S)NC3=O)c(NCCCN3CCOCC3)nc12 | · | · | · | · | 0.053*
COc1ccc(CN(C)CC(=O)Nc2ccc(Cl)cc2C(F)(F)F)c(OC)c1 | 0.29 | 3 | 13 | -0.29 | ·
O=C(CCN1C(=O)C2C3C=CC(C3)C2C1=O)N1CCN(c2ccc([N+](=O)[O-])cc2)CC1 (configuration not stated) | -2.2 | · | -25 | · | 0.088
C/C(=N\Nc1nc(C)cc(C)n1)c1ccc(N2CCOCC2)cc1 | 0.62 | · | 17 | · | ·
CCOc1ccc(S(=O)(=O)Oc2ccc3ccccc3c2)cc1 | 0.39 | 10 | 17 | 0.14 | ·
Cc1ccc(-n2c(C)cc(C3N=C(N)Nc4nc5ccccc5n43)c2C)c(C)c1 (configuration not stated) | · | 2 | · | -2.8 | 0.047*
Cc1cc(C)cc(NC(=O)N2CCN(C/C=C/c3ccccc3)CC2)c1 | -4.2* | · | · | · | 0.067*
COCCC1CCCCN1Cc1cn(-c2ccccc2)nc1-c1ccc2c(c1)OCO2 (configuration not stated) | -4.9* | · | · | · | 0.052*
COc1ccccc1OCC(O)Cn1c(=N)n(Cc2ccccc2)c2ccccc21 (configuration not stated) | -7.8* | 7 | -278 | -0.15 | 0.048*
Nc1ccc2c(c1)COc1ccccc1O2 | · | 25 | 44 | 0.34 | ·
SMILES | ROMK primary | Measles CPE | INS promoter inh | sdo1 growth | ROMK retest
C=C(c1ccc(OC)cc1)c1ccc(OC)cc1 | 1.9* | 12 | 19 | -0.37 | 0.079
Cc1cc(N2CCN(C(=O)OC(C)(C)C)CC2)n2ncnc2n1 | 0.086 | 4 | -43 | -0.07 | ·
Cc1nc(NC2=NCN(CC3CCCO3)CN2)nc2ccccc12 (configuration not stated) | · | · | 17 | · | ·
CC(C)C1CC(CCNCc2ccc(N(C)C)cc2)(c2ccccc2)CCO1 (configuration not stated) | · | 7 | · | -0.1 | 0.048*
Cc1cc(NC(=O)c2cc(CC(C)C)on2)no1 | · | 16 | 40 | 0.48 | ·
O=C(Nc1ccc(F)cc1)N1CCN(C/C=C/c2ccccc2)CC1 | · | 11 | 33 | -0.53 | ·
COc1ccc(OCC(=O)NNc2c3ccccc3nc3ccccc23)cc1 | · | 12 | -28 | -2.1 | ?
Cc1ccccc1OCc1n(CC(=O)OC2CC(C)CCC2C(C)C)c2ccccc2[n+]1C (configuration not stated) | · | · | -29 | · | 0.042*
O=C(CN1CCN(S(=O)(=O)c2ccc(Cl)s2)CC1)N1CCOCC1 | -3.2* | · | · | · | 0.076
Clc1ccc(C2=C3CCCCn4c(-c5ccccc5)c[n+](c43)C2)cc1 | · | 3 | -8 | -2.2 | 0.064*
Cn1c(=O)n(C)c2cc(NC(=O)CSc3nnc(-c4ccccc4O)n3-c3ccccc3)ccc21 | 1.1 | 3 | -26 | -0.82 | ·
COc1cc(CNCCCN2CCOCC2)cc(Br)c1OCc1ccc(Cl)cc1 | -3.8* | · | · | · | ?
Nc1nccc(-c2ccc(-n3cnc4ccccc43)cc2)n1 | 1.5 | · | · | · | ·
O=C(CN(C1CCCCC1)S(=O)(=O)c1ccc(F)cc1)Nc1ccc2c(c1)OCO2 | -3.3* | 6 | -6 | -1.3 | 0.064*
O=C(Cc1ccccc1)Nc1nnc(-c2cccs2)s1 | · | 22 | -47 | -0.87 | ·
CCCNc1nc(C)c(C(C)=O)cc1C#N | 1.4 | 0 | · | -0.96 | ·
O=C(NCC(c1cccs1)N1CCOCC1)c1ccccc1NS(=O)(=O)c1cc([N+](=O)[O-])ccc1Cl (configuration not stated) | · | 6 | · | -0.08 | 0.068*
Cc1cc[n+](-c2[nH]c(=O)sc2/C=N/N=C(\[O-])c2ccccc2)cc1C | -6.6* | · | · | · | 0.047*
Cc1nn(Cc2ccc(Cl)cc2)c(C)c1NC(=O)C1CC=CCC1C(=O)O (configuration not stated) | · | 18 | 18 | 0.97 | ·
COc1ccc(S(=O)(=O)Nc2ccccn2)cc1C | 0.87 | · | · | · | ·
CC1CCN(CCCCOc2ccc(Br)cc2)CC1 | -1.3 | 5 | 15 | 0.04 | ?
Cc1cc(C)cc(NC(=O)N2CCCC2C(=O)Nc2ccc(-n3cnnn3)c(C)c2)c1 (configuration not stated) | · | 11 | -53 | -0.39 | 0.076
Cc1ccc(-c2nc(CSCC(=O)NCCN3CCN(Cc4ccccc4)CC3)c(C)o2)cc1 | -3.7* | 5 | · | -0.47 | ?
COC(=NC(C)C)NC(C)C | 0.058 | · | · | · | ·
Cc1ccc(CNC(=O)C(=O)NCCC2=CCCCC2)cc1 | 1.3 | 12 | -40 | -0.28 | ·
SMILES | ROMK primary | Measles CPE | INS promoter inh | sdo1 growth | ROMK retest
O=c1[nH]c(NCCCO)nc2c1C1(CCCC1)Cc1ccccc1-2 | -3.4* | 3 | 30 | 0.87 | 0.057*
CCOC(=O)c1sc2nc3c(cc2c1N)COC(C)(CC)C3 (configuration not stated) | · | 35 | 3 | -0.86 | ·
CCCCNc1c(N)n(CCC)c(=O)[nH]c1=O | 0.0013 | · | · | · | ·
CCOc1ccc(NC2OCC(O)C(O)C2O)c([N+](=O)[O-])c1 (configuration not stated) | -8.9* | · | · | · | 0.074
CCc1cccc(NC(=O)CSC2=NS(=O)(=O)c3ccccc32)c1 | · | 25 | · | -2.1 | 0.059*
CCOC(=O)Cn1nnnc1C(CC)N(Cc1cccs1)Cc1cc2cc(C)ccc2[nH]c1=O (configuration not stated) | -4* | 5 | · | 0.16 | 0.072
CC(=O)c1ccc(NC(=S)NNC(=O)c2ccncc2)cc1 | · | 4 | · | 1.8 | ·
